AMA1 RON2 block: inhibitors of Plasmodium falciparum AMA1-RON2 interaction; AlphaScreen AMA1-biotinylated RON2 peptide binding; Potency, µM (doses to about 58.2 µM), hits mostly inhibitors; 0.2% of 360,000 active; AID 720542; note: nearly all actives have a fitted effect of over 45% in size
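AMA1 (3D7) with his tag at 25 nM final met compounds first, then biotinylated RON2 peptide at 25 nM; detection used donor plus acceptor beads, 10 µg/mL apiece, read by AlphaScreen after 30 min at room temperature.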
Pf growth 96h: P. falciparum growth inhibition at 96 hour, primary screen for plastid delayed-death inhibitors | P. falciparum luciferase reporter growth, 96 h | Potency, µM (titrated, usually from 28.7 µM), hits mostly inhibitors | 6.9% of 320,000 active | AID 504834
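Infected RBCs, 2% Hct / 0.05% parasitemia final; luciferase-reporter P. falciparum; cpd 96 h, 37 C, 5% CO2; luciferase detection reagent; luminescence.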
Pf growth 48h: inhibits P. falciparum growth in the first generation, 48 h; P. falciparum luciferase growth in erythrocytes, 48 h; Potency, µM (titrated, usually from 28.7 µM), actives largely listed as inhibitors; 5.9% of 310,000 active
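Firefly luciferase activity from engineered P. falciparum reports growth; inhibitors lower the luminescent signal. Cultures contained 2% hematocrit erythrocytes at 0.1% final parasitemia.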
AmpC detergent: inhibitors of E. coli AmpC beta-lactamase with detergent | P00811 | 0.041% of 370,000 active | AmpC hydrolysis of nitrocefin, absorbance 480 nm, 0.01% Triton | Potency, µM (doses to about 114 µM), hits mostly inhibitors; note: nearly all actives have a fitted effect of over 25% in size
Target sequence (P00811 whole entry, looked up): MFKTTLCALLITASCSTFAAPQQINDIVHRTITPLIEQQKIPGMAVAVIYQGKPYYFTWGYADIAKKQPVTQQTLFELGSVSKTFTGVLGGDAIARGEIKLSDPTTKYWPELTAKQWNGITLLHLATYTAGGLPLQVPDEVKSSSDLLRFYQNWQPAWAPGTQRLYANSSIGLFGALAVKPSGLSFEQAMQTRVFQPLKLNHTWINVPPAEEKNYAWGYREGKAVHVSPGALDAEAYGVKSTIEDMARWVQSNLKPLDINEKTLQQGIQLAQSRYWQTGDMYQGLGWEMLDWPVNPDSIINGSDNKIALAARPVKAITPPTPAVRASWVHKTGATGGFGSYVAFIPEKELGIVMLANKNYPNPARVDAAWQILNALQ
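20 mM phosphate pH 7.0 + 0.01% (detergent screen) or 0.0001% Triton X-100; 5.3 nM AmpC reagent; cpd preinc 15 min RT; nitrocefin (800 uM stock) to start; A480 q20 s × 4 min; Activity was normalised to no-enzyme and no-compound control wells.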
AmpC inh no detg: AmpC beta-lactamase inhibition without detergent. P00811. Potency, µM (doses to about 57.1 µM), usual class: inhibitors. 0.52% of 330,000 active. AmpC nitrocefin hydrolysis, absorbance 480 nm, 0.0001% Triton. AID 485341; note: nearly all actives have a fitted effect of over 20% in size
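20 mM phosphate pH 7.0 + 0.01% (detergent screen) or 0.0001% Triton X-100; 5.3 nM AmpC reagent; cpd preinc 15 min RT; nitrocefin (800 uM stock) to start; A480 q20 s × 4 min; Activity was normalised to no-enzyme and no-compound control wells.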
HCV inhibitor: HCV inhibition | Huh7.5.1 HCVcc-Cre infection, luciferase reporter, 44 h | Potency, µM (titrated, usually from 41.8 µM), hits mostly inhibitors | 3.4% of 340,000 active
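Antiviral activity was scored by luciferase reporter output from cells infected with HCVcc-Cre (~0.5 moi) in presence of compound, 44 h infection period, cells seeded 1,000/well 4 h prior.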
A number is an active result; [ ] = remark or other dose. This is a sample that favours compounds with a hit; in the whole collection about 11% have one here. Calls come from the whole dose curve; as a rule, active = well fitted curve in the direction sought with a large enough effect; inconclusive = small, poorly fitted or top-dose-only effect, or another doubt; inactive = no such curve, though single readings can be large; an effect the other way counts as inactive or inconclusive.

`COc1ccc(CNc2n[nH]c(-c3ccco3)n2)cc1OC` gave AmpC detergent inactive.
Screening Cc1ccc(/C=C/S(=O)(=O)Nc2ccc(C)cc2)cc1 returned AMA1 RON2 block inactive, Pf growth 96h inactive, Pf growth 48h inconclusive, AmpC detergent inconclusive, AmpC inh no detg inactive and HCV inhibitor inactive.
Screening O=C(CC1C(=O)OCCN1Cc1ccccc1)Nc1cccc(Cl)c1 (configuration not stated) returned AmpC detergent inactive.
For O=S(Cc1ccc(Br)cc1)Cc1nnc(SCc2ccc(Cl)cc2)n1-c1ccccc1 (configuration not stated) the results were AMA1 RON2 block inactive, Pf growth 96h inconclusive, Pf growth 48h inconclusive, AmpC detergent inactive, AmpC inh no detg inactive and HCV inhibitor 6.31µM.
For C=Cn1cc[n+](CC(=O)c2ccc(Br)s2)c1 the results were AMA1 RON2 block inactive, Pf growth 96h 3.3µM, Pf growth 48h inconclusive, AmpC detergent inactive, AmpC inh no detg inactive and HCV inhibitor inactive.
`O=c1[nH]c(SCc2c(F)cccc2Cl)nc2c1CCCC2` gave AmpC detergent inactive.
`COc1ccc(C(=O)NC(=S)NC(C)(C)C)cc1Br` gave AMA1 RON2 block inactive, Pf growth 96h 5.22µM, Pf growth 48h inconclusive, AmpC detergent inactive, AmpC inh no detg inactive and HCV inhibitor inconclusive.
`COc1ccc2nc(NCCNC(=S)NCCCN3CCOCC3)c(C#N)cc2c1` gave AMA1 RON2 block inactive, Pf growth 96h inactive[5.75 µM], Pf growth 48h inconclusive, AmpC detergent inactive, AmpC inh no detg inactive and HCV inhibitor inactive.
N#CCC(=O)Nc1ccc(C(=O)NCCC(c2ccccc2)c2ccccc2)cc1 was read as AMA1 RON2 block inactive, Pf growth 96h inconclusive, Pf growth 48h inconclusive, AmpC detergent inactive, AmpC inh no detg 7.9µM and HCV inhibitor inactive.
For COc1ccc(S(=O)(=O)NCCN2CCOCC2)cc1Br the results were AMA1 RON2 block inactive, Pf growth 96h 10µM, Pf growth 48h inactive, AmpC detergent inactive, AmpC inh no detg inactive and HCV inhibitor inactive.
For O=C(CN1C(=O)CC(c2ccco2)Sc2ccccc21)Nc1ccc2c(c1)OCCO2 (configuration not stated) the results were AMA1 RON2 block inactive, Pf growth 96h inactive, Pf growth 48h inactive, AmpC detergent inconclusive, AmpC inh no detg inactive and HCV inhibitor 11.2µM.
`CSc1ccccc1C(=O)NCCc1ccc(S(=O)(=O)N2CCCCC2)cc1` gave AMA1 RON2 block inactive, Pf growth 48h 5.2µM, AmpC detergent inactive, AmpC inh no detg inactive and HCV inhibitor inactive.
`O=C(Nc1ccc(Br)cc1F)c1ccc2c(c1)N(Cc1ccccc1)C(=O)CS2=O` (configuration not stated) gave AMA1 RON2 block inactive, Pf growth 96h inconclusive, Pf growth 48h inconclusive, AmpC detergent inconclusive, AmpC inh no detg inactive and HCV inhibitor inactive.
CCOc1ccccc1CNC(=O)c1nc(-c2ccc(Cl)cc2)n2c1CCCCC2 was read as AmpC detergent inactive.
For C/C(N)=C(/C#N)C(=O)CSc1nnc(Nc2cccc(C)c2C)s1 the results were AMA1 RON2 block inactive, Pf growth 96h inactive, Pf growth 48h inconclusive, AmpC detergent inactive, AmpC inh no detg inactive and HCV inhibitor inactive.
`Cc1c(C(=O)OC(C)C)sc(NC(=O)C2c3ccccc3Oc3ccccc32)c1C(=O)OC(C)C` gave AmpC detergent inactive.
`Cc1cc(C)c2cc(CN(CCO)C(c3nnnn3Cc3ccc(F)cc3)C(C)C)c(=O)[nH]c2c1` (configuration not stated) gave Pf growth 96h 11.7µM, Pf growth 48h inconclusive, AmpC detergent inconclusive, AmpC inh no detg inactive and HCV inhibitor inconclusive.
`O=C(NCc1ccccc1)Nc1cccn(Cc2c(F)cccc2Cl)c1=O` gave AMA1 RON2 block inactive, Pf growth 96h inactive, Pf growth 48h inactive, AmpC detergent inactive, AmpC inh no detg inactive and HCV inhibitor inconclusive.
For COc1cccc(CNC(=O)CN2C(=O)CSc3ccc(S(=O)(=O)N(C)C)cc32)c1 the results were AmpC detergent inactive.
CC(C)(C)OC(=O)N1CCC2(CC1)Oc1ccc(F)cc1C(=O)C21CC(c2cccnc2)=NO1 (configuration not stated) was read as AMA1 RON2 block inactive, Pf growth 96h inconclusive, Pf growth 48h 10µM, AmpC detergent inactive, AmpC inh no detg inactive and HCV inhibitor inactive.
For CC(C)(C)NC(=O)NC(=O)CSc1ccc(S(=O)(=O)N2CCOCC2)cn1 the results were AMA1 RON2 block inactive, Pf growth 96h inconclusive, Pf growth 48h inactive, AmpC detergent inconclusive, AmpC inh no detg inactive and HCV inhibitor inactive.
COc1ccc(CN(C2CCCCC2C)S(=O)(=O)c2ccc(S(=O)(=O)N(C)C)cc2)cc1OC (configuration not stated) was read as AMA1 RON2 block inactive, Pf growth 96h inconclusive, Pf growth 48h 13.1µM, AmpC detergent inactive, AmpC inh no detg inactive and HCV inhibitor inactive.
Screening Cc1ccc2ccc3cc(C(=O)Nc4ccc(C)c(F)c4)nc3c2[nH]1 returned AmpC detergent inactive.
CN/C=C1\C(=O)C(C)(C)Oc2ccc3ccc(=O)oc3c21 was read as AMA1 RON2 block inactive, Pf growth 48h inactive, AmpC detergent inactive, AmpC inh no detg inactive and HCV inhibitor inconclusive.
`CCCc1nc(SC2CCCC2)c2c(=O)n(C)c(=O)n(C)c2n1` gave AMA1 RON2 block inactive, Pf growth 96h inconclusive, Pf growth 48h inconclusive, AmpC detergent inconclusive, AmpC inh no detg 35µM and HCV inhibitor inconclusive.
Cc1c(Cl)cccc1-n1ncc(C(=O)Nc2ccc3c(c2)OCCO3)c1C1CCN(C(=O)OC(C)(C)C)CC1 was read as AmpC detergent inactive.
`CC1Cc2ccccc2N1CC(=O)Nc1ccc(Cl)c(S(=O)(=O)N(C)C)c1` (configuration not stated) gave AMA1 RON2 block inactive, Pf growth 96h inactive, Pf growth 48h 9.28µM, AmpC detergent inconclusive, AmpC inh no detg inactive and HCV inhibitor inactive.
CCCCn1c(O)c(C=NC2CC3CCC2(C)C3(C)C)c(=O)[nH]c1=O (configuration not stated) was read as AMA1 RON2 block inactive, Pf growth 96h inconclusive, Pf growth 48h 10µM, AmpC detergent inactive, AmpC inh no detg inactive and HCV inhibitor inactive.
For Cn1c(N)c(C(=O)COC(=O)CC(NC(=O)c2ccccc2Cl)c2ccccc2)c(=O)n(C)c1=O (configuration not stated) the results were AMA1 RON2 block inactive, Pf growth 96h inconclusive, Pf growth 48h 1.3µM, AmpC detergent inactive, AmpC inh no detg inactive and HCV inhibitor inconclusive.
Screening COC(=O)c1c(C(=O)OC)c(-c2ccc(Cl)cc2)n2c1CS(=O)(=O)C2 returned AMA1 RON2 block inactive, Pf growth 96h inconclusive, Pf growth 48h 1.47µM, AmpC detergent inactive, AmpC inh no detg inactive and HCV inhibitor inactive.
For Cc1ccc(C)c2[nH]c(=O)c(CCNC(=O)c3ccc(S(=O)(=O)N(C)C)cc3)cc12 the results were AMA1 RON2 block inactive, Pf growth 96h inconclusive, Pf growth 48h inconclusive, AmpC detergent inactive, AmpC inh no detg 2.82µM and HCV inhibitor inconclusive.
`CSc1cccc(NC(=O)C2C3C=CC4(O3)C2C(=O)N(CCCN2CCOCC2)C4C(=O)NC2CCCCC2)c1` (configuration not stated) gave AMA1 RON2 block inactive, Pf growth 96h inactive, Pf growth 48h inactive, AmpC detergent inactive, AmpC inh no detg inactive and HCV inhibitor inactive.

Screens deposited in PubChem BioAssay by National Center for Advancing Translational Sciences (NCATS).
